Measurements published in PubChem BioAssay (NCATS).
Results filed as inconclusive are left out. Where a call stands in place of a potency, no number is given. Calls of active or inactive are those of the source. Calls come from the whole dose curve; as a rule, active = well fitted inhibition curve with a large enough effect; inconclusive = small, poorly fitted or top-dose-only effect; inactive = flat fitted curve, though single readings scatter.

These molecules were tested against Calcium and integrin-binding protein 1 (Homo sapiens) (UniProt Q99828) (assay: Primary qHTS for Identification of Calcium Integrin Binding Protein 1 (CIB1) Competitor (AID 1508620; note: top concentration of the series differs between compounds)). Conditions: CIB1-GST / FITC-alphaIIb peptide fluorescence polarization; series mostly up to 114 µM.
In short: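 Fluorescence polarization competition: GST-tagged CIB1 (1 uM final) preincubated with compound 15 min at room temperature, then FITC-labelled alphaIIb peptide (100 nM final) added. After 15 min at room temperature, polarization read at Ex 480/Em 540.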

Calcium and integrin-binding protein 1 (Homo sapiens), sequence (Q99828 whole entry, looked up): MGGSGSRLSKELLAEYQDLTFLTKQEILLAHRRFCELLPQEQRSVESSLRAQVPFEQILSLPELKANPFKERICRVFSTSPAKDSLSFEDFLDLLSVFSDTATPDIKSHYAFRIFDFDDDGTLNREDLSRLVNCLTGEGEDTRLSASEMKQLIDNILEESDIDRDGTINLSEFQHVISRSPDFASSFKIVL

Structure (SMILES)	Potency
C[C@@H](N)C(=O)Nc1cccc(-c2nn3c(=O)cc(N4CCNCC4)nc3s2)c1	inactive
COc1cccc(Cn2ncc3c4sc(SC)cc4n(C)c3c2=O)c1	inactive
Cn1nnnc1Sc1ncnc2scc(-c3ccc(Cl)cc3)c12	inactive
O=C(OCC#CCSc1nnc(-c2cccc(F)c2)o1)c1ccc(F)cc1	inactive
Cc1ccc(C[C@H](C(=O)O)N2C(=O)c3ccc(C(=O)O)cc3C2=O)c(C)c1	inactive
O=C1CCCC2=C1C1(CCCC1)N=C(Nc1nc3cc(Cl)ccc3o1)N2	inactive
COc1cc(OC)cc(-c2nnc3n2N=C(c2ccc(OC)c(OC)c2)CS3)c1	inactive
N#Cc1nc(Nc2cc(Cl)cc(Cl)c2)nc(NC2CCCC2)n1	inactive
COc1ccc(C2Nc3ccccc3C(=O)N2Cc2ccccc2)cc1COc1cccc(Cl)c1 (centres undefined)	inactive
CCc1ccc2oc(=O)cc(CN3CCN(c4ccccc4F)CC3)c2c1	inactive
S=C(Nc1ccc(Cl)c(Cl)c1)Nc1nnc(-c2ccncc2)s1	inactive
Cc1cc(C)c(C)c(S(=O)(=O)N2CCN(S(=O)(=O)c3ccc4c(c3)OCCO4)CC2)c1C	inactive
Cc1c(C(=O)OCC(C)(C)C)[nH]c2c1C(=O)CC(c1ccco1)C2 (centres undefined)	inactive
Fc1cccc(CNc2ncnc3ccc(-c4ccc5c(c4)OCO5)cc23)c1	inactive
CC(=O)Nc1sc2c(c1-c1ccc3nsnc3c1)CCNC2	inactive
O=C(Nc1ccc(-n2cncn2)c(F)c1)Nc1nnc(-c2ccncc2)s1	inactive
Cc1ccc(N2CCN(C(=S)Nc3cc(C)ccn3)CC2)cc1	inactive
Nc1cc(S(=O)(=O)N2CCN(S(=O)(=O)c3ccc4c(c3)OCCO4)CC2)ccn1	inactive
FC(F)(F)c1ccccc1-c1nc(NCc2ccc(-c3ccc4c(c3)OCCO4)cc2)c2ccccc2n1	inactive
COc1ccc(OC)c(C2=Nn3c(nnc3-c3cc(OC)ccc3OC)SC2)c1	inactive

Structure (SMILES)	Potency
O=C(Nc1ncc(Cc2ccc(C(F)(F)F)cc2)s1)c1ccc(-c2ccccc2[N+](=O)[O-])o1	inactive
Cc1nc(-c2ccc(S(=O)(=O)Nc3ccc(C)c(C)c3)s2)cs1	inactive
COc1ccc(C2=Nn3c(nnc3-c3ccc(OC)cc3OC)SC2)c(OC)c1	inactive
Cc1cccc(C(=O)NC2CCN(C#N)CC2)c1	inactive
Cc1cc(C)n2ncc(C(=O)Nc3ccc(Cl)c(Cl)c3)c2n1	inactive
O=C(c1ccccc1O)N(Cc1cccs1)Cc1cccs1	inactive
COc1cccc(C2=Nn3c(nnc3-c3ccccc3C)SC2)c1	inactive
Cn1ncc2ccc(-c3ccc4ncnc(NCc5cccs5)c4c3)cc21	inactive
Cc1sc(NC(=O)Cc2ccc3c(c2)OCO3)nc1-c1ccc2c(c1)CCN2C(=O)C1CCCCC1	inactive
Cc1c(P(=S)(c2ccccc2)c2ccccc2)c2ccccc2n1Cc1ccccc1	inactive
COc1cc(O)c(C(CC(=O)N2CCC[C@@H](C)C2)c2ccc3c(c2)OCO3)c(OC)c1 (some centres undefined)	inactive
FC(F)(F)c1ccc(-c2nc(NCc3ccc(-c4ccnc(C(F)(F)F)c4)cc3)c3ccccc3n2)cc1	inactive
COc1ccc(C2Nc3ccccc3C(=O)N2Cc2ccccc2)cc1COc1ccc(C)cc1 (centres undefined)	inactive
COc1ccc(-c2nnc3n2N=C(c2ccccc2OC)CS3)c(OC)c1	inactive
O=S(=O)(c1ccc2c(c1)OCCO2)N1CCN(S(=O)(=O)c2ccco2)CC1	inactive
Cc1ccc(S(=O)(=O)Nc2cccc3ccc(C)nc23)cc1	inactive
COc1cccc(Nc2ccc(N3CCN(C(C)=O)CC3)cc2)c1OC	inactive
O=c1c2ccccc2nc2sc(NCc3ccc([S+](=O)([O-])c4ccccc4)cc3)nn12	inactive
CCOC(=O)c1ccc(-c2ccc3ncnc(NCc4ncc[nH]4)c3c2)o1	inactive
